# Measurements as given in ChEMBL document CHEMBL2218924, “A broad activity screen in support of a chemogenomic map for kinase signalling research and drug discovery” (Biochem J, 2013).
# What was measured:
# [1] = target: SRSF protein kinase 2 (Homo sapiens) (UniProt P78362); settings: at 1 µM
# [2] = target: SRSF protein kinase 2 (Homo sapiens) (UniProt P78362); settings: at 10 µM
# [3] = target: Serine/threonine-protein kinase 33 (Homo sapiens) (UniProt Q9BYT3); settings: at 1 µM
# [4] = target: Serine/threonine-protein kinase 33 (Homo sapiens) (UniProt Q9BYT3); settings: at 10 µM
# [5] = target: Serine/threonine-protein kinase PLK2 (Homo sapiens) (UniProt Q9NYY3); settings: at 1 µM
# Serine/threonine-protein kinase PLK2 (Homo sapiens), sequence (Q9NYY3 whole entry, looked up): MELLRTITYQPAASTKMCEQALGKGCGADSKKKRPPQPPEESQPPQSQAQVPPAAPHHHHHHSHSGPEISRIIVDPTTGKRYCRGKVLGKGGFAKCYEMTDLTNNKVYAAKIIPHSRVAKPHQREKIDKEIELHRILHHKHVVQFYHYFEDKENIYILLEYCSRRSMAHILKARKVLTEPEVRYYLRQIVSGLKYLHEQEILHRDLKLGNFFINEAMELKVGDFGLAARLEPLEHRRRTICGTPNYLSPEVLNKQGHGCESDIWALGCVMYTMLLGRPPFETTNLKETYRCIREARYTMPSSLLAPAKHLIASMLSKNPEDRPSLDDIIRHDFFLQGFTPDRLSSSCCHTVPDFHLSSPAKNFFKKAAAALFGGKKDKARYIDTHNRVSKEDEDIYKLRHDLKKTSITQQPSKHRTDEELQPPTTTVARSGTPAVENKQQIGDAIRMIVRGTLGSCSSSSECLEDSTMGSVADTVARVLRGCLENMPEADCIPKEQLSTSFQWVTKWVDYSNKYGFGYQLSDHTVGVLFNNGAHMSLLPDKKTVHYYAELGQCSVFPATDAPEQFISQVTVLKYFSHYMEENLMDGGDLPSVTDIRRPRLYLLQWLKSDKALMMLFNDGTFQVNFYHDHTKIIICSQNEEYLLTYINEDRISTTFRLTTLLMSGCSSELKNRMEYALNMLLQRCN
# [6] = target: Serine/threonine-protein kinase PLK2 (Homo sapiens) (UniProt Q9NYY3); settings: at 10 µM
# [7] = target: Tyrosine-protein kinase SYK (Homo sapiens) (UniProt P43405); settings: at 1 µM
# [8] = target: Tyrosine-protein kinase SYK (Homo sapiens) (UniProt P43405); settings: at 10 µM
# [9] = target: T1, Mitogen-activated protein kinase kinase kinase 7 (Homo sapiens) (UniProt O43318); settings: at 1 µM
# T1 sequence (whole entry): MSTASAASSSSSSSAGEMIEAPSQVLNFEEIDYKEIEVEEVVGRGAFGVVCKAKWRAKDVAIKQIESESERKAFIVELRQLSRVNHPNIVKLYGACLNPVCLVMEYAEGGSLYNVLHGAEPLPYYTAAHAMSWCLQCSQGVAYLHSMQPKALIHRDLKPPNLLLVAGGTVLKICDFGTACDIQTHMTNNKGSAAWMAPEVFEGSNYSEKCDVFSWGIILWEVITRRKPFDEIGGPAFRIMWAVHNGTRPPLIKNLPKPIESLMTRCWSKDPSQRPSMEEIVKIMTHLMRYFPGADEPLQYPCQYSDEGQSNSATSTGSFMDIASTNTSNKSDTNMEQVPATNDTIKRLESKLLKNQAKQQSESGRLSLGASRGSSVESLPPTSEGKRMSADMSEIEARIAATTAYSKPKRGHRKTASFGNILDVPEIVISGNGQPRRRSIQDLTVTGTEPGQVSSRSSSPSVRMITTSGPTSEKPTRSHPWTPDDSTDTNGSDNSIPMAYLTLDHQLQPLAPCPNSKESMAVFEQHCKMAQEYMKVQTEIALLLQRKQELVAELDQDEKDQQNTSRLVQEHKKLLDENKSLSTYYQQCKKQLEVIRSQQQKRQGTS
# [10] = target: T1, Mitogen-activated protein kinase kinase kinase 7 (Homo sapiens); settings: at 10 µM
# [11] = target: T2, Serine/threonine-protein kinase TAO1 (Homo sapiens) (UniProt Q7L7X3); settings: at 1 µM
# T2 sequence (whole entry): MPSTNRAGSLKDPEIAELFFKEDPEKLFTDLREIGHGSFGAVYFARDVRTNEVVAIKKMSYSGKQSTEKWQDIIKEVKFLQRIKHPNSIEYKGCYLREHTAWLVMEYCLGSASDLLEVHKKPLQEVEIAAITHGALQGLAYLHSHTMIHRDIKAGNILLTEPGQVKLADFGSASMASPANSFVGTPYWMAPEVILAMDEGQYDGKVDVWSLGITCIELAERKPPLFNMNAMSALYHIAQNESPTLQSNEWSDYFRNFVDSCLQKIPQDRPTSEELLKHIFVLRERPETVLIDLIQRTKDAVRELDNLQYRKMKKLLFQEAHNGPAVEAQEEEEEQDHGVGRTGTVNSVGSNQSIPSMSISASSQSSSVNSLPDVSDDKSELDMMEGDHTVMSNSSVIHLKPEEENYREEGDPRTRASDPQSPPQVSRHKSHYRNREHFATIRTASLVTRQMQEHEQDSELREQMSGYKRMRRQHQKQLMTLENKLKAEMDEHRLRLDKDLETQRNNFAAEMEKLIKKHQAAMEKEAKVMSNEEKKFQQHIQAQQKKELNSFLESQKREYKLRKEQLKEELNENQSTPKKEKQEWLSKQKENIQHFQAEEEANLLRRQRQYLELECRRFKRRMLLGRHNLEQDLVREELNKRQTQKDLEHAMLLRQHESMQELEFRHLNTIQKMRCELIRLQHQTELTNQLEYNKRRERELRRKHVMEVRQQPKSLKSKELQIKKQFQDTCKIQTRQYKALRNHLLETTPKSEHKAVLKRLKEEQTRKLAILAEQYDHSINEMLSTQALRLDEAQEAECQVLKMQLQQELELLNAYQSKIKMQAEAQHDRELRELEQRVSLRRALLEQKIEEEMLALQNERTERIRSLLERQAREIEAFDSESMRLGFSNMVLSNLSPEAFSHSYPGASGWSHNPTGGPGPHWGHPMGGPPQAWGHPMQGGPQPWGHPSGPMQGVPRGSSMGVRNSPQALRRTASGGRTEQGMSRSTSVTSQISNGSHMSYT
# [12] = target: T2, Serine/threonine-protein kinase TAO1 (Homo sapiens); settings: at 10 µM
# [13] = target: T3, Serine/threonine-protein kinase TAO2 (Homo sapiens) (UniProt Q9UL54); settings: at 1 µM
# T3 sequence (whole entry): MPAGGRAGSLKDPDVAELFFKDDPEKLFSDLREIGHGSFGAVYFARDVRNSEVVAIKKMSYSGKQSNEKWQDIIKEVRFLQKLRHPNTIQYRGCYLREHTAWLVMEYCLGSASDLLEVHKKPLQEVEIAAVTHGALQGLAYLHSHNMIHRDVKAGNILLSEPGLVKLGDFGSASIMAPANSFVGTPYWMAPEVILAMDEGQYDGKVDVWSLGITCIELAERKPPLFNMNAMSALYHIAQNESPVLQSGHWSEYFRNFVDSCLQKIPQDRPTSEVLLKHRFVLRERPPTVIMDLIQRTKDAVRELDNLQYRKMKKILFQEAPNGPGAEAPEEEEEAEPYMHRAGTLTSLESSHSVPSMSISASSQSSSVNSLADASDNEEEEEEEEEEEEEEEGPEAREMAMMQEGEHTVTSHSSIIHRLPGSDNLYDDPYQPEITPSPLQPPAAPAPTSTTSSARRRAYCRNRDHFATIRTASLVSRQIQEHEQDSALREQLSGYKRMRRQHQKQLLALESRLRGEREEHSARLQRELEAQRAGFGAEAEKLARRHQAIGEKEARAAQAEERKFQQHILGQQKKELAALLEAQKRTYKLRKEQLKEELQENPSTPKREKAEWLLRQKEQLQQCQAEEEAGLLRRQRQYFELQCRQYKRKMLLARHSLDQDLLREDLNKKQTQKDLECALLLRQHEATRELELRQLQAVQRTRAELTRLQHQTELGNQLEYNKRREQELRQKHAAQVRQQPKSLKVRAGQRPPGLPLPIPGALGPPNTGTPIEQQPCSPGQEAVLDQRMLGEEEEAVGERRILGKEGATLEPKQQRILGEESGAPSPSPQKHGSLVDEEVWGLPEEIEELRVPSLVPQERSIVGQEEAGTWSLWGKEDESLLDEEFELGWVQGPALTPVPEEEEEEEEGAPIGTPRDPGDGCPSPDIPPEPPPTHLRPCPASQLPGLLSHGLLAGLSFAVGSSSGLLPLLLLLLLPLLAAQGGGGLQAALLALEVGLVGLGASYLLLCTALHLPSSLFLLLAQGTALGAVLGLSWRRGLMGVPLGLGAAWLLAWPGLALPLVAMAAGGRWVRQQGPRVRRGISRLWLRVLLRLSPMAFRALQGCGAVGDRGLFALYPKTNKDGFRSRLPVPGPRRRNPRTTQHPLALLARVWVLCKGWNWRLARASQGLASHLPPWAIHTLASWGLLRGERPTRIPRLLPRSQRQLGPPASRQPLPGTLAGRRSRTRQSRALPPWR
# [14] = target: T3, Serine/threonine-protein kinase TAO2 (Homo sapiens); settings: at 10 µM
# [15] = target: T4, Serine/threonine-protein kinase TAO3 (Homo sapiens) (UniProt Q9H2K8); settings: at 1 µM
# T4 sequence (whole entry): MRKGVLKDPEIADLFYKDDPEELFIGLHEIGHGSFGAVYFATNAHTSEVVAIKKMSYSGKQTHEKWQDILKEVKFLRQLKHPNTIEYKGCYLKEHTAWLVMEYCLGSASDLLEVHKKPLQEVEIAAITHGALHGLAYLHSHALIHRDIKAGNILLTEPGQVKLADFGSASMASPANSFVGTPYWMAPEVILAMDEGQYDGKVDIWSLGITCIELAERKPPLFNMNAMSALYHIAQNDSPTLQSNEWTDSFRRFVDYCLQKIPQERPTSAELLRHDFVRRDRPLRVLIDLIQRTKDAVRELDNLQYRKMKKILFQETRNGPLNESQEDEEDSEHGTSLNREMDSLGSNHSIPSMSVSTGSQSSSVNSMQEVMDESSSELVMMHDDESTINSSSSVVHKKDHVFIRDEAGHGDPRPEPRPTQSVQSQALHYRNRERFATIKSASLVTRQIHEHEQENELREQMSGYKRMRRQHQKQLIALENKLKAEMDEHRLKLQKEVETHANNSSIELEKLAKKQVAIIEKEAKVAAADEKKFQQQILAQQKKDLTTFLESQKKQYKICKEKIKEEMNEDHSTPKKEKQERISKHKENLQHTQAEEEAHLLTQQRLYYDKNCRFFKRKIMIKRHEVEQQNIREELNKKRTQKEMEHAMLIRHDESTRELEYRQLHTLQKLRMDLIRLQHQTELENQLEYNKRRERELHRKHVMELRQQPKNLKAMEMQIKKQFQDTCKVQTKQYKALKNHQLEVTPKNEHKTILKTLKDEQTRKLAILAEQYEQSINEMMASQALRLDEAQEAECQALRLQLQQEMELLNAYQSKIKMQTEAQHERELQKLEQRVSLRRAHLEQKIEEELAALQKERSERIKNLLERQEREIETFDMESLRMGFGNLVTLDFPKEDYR
# [16] = target: T4, Serine/threonine-protein kinase TAO3 (Homo sapiens); settings: at 10 µM
# [17] = target: T5, Serine/threonine-protein kinase TBK1 (Homo sapiens) (UniProt Q9UHD2); settings: at 1 µM
# T5 sequence (whole entry): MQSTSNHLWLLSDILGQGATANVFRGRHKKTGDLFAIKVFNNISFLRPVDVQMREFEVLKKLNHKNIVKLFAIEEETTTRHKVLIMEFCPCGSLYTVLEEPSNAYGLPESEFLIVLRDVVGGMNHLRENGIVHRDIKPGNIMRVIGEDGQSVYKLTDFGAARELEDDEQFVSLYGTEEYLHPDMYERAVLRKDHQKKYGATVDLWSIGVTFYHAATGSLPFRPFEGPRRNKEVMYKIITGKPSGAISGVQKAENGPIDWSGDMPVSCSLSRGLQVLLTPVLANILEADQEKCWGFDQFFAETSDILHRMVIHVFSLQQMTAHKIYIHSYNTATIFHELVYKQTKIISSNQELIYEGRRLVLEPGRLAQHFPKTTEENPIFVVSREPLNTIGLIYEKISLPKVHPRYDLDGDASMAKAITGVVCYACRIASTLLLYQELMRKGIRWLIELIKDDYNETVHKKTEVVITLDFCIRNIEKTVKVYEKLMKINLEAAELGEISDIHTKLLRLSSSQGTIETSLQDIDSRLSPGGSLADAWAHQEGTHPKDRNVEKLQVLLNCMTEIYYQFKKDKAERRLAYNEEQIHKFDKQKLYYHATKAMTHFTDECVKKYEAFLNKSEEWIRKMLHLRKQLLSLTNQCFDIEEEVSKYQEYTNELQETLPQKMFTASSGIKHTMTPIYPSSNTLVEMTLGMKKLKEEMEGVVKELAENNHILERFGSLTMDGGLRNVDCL
# [18] = target: Serine/threonine-protein kinase SIK1 (Homo sapiens) (UniProt P57059); settings: at 10 µM
# Serine/threonine-protein kinase SIK1 (Homo sapiens), sequence (P57059 whole entry): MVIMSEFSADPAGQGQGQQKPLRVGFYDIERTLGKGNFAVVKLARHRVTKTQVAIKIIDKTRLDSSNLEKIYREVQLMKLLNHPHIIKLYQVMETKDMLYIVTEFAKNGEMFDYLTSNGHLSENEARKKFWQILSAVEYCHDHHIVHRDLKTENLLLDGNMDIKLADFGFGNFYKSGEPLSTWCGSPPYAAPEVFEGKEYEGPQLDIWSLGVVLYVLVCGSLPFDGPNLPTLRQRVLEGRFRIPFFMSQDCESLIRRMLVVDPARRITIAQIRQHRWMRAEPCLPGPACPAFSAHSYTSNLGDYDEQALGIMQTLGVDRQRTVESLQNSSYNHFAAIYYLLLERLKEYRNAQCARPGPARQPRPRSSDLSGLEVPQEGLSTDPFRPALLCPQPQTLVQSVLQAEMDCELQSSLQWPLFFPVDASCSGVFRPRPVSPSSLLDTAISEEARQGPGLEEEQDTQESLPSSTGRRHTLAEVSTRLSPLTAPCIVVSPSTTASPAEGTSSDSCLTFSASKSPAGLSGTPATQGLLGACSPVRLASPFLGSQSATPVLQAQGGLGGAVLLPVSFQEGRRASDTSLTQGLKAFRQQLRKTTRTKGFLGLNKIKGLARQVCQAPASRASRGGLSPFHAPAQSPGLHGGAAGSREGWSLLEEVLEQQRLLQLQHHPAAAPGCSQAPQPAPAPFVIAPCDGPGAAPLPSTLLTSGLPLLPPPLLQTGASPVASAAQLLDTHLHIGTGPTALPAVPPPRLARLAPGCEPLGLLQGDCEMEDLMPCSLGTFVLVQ
# [19] = target: SRSF protein kinase 1 (Homo sapiens) (UniProt Q96SB4); settings: at 1 µM
# SRSF protein kinase 1 (Homo sapiens), sequence (Q96SB4 whole entry): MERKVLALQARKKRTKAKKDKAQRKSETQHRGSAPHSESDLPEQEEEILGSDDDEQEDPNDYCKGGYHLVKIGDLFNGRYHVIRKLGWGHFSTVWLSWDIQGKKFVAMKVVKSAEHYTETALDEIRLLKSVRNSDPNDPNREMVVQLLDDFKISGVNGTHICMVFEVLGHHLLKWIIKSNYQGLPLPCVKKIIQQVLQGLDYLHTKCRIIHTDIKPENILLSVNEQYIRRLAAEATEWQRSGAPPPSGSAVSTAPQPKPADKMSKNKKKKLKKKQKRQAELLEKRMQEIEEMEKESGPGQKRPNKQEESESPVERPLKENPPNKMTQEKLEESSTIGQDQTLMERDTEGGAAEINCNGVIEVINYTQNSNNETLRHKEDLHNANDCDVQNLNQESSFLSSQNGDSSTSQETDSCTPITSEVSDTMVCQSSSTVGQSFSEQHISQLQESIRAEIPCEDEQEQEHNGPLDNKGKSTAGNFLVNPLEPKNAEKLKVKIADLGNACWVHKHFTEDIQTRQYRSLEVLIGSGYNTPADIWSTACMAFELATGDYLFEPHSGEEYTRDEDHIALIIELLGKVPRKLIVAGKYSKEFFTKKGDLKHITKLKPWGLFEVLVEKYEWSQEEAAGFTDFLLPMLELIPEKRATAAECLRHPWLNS
# [20] = target: SRSF protein kinase 1 (Homo sapiens) (UniProt Q96SB4); settings: at 10 µM
# Serine/threonine-protein kinase 33 (Homo sapiens), sequence (Q9BYT3 whole entry, looked up): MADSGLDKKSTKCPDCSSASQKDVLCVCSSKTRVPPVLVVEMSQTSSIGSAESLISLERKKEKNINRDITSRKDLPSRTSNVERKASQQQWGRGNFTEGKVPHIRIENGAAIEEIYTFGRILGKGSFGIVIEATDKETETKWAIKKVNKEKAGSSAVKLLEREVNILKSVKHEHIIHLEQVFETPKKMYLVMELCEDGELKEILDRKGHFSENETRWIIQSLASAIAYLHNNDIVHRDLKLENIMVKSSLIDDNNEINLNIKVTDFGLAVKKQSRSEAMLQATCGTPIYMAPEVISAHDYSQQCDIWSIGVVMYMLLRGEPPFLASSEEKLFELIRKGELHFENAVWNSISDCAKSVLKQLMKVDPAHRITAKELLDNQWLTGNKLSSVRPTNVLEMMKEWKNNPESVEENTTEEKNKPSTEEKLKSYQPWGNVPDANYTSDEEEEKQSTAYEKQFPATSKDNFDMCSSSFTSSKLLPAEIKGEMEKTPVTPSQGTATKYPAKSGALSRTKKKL
# SRSF protein kinase 2 (Homo sapiens), sequence (P78362 whole entry, looked up): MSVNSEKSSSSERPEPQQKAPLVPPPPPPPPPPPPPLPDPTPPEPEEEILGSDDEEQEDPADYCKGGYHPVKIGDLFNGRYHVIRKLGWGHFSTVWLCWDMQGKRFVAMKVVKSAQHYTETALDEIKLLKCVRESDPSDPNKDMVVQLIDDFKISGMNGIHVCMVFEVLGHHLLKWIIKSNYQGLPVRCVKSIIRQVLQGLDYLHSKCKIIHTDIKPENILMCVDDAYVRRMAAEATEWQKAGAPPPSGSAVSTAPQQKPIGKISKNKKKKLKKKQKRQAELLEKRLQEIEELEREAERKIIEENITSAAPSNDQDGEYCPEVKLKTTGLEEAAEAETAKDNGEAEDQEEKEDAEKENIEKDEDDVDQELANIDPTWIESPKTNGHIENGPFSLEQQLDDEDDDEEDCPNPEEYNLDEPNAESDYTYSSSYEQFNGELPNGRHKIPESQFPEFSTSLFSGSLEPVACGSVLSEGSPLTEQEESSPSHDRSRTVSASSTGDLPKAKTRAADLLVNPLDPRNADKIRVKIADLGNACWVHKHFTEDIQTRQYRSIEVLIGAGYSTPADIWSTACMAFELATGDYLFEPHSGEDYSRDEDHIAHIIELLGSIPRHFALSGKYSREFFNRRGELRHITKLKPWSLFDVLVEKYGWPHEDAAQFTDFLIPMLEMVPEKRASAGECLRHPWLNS
SMILES,residual activity [1],residual activity [2],residual activity [3],residual activity [4],residual activity [5],residual activity [6],residual activity [7],residual activity [8],residual activity [9],residual activity [10],residual activity [11],residual activity [12],residual activity [13],residual activity [14],residual activity [15],residual activity [16],residual activity [17],residual activity [18],residual activity [19],residual activity [20]
O=C(CCCc1ccc(-c2ccccc2F)cc1)Nc1ccc(O)cc1,106%,100%,100%,108%,109%,106%,100%,79%,93%,92%,103%,95%,105%,102%,100%,94%,90%,,,
Oc1cccc(-c2nc(N3CCOCC3)c3oc4ncccc4c3n2)c1,,,,,,98%,131%,94%,,,,94%,,,,93%,82%,-1%,,
CN(C)S(=O)(=O)c1ccc2c(c1)/C(=C/c1cc3c([nH]1)CCCC3)C(=O)N2,34%,14%,85%,93%,,,97%,96%,100%,92%,37%,56%,93%,87%,89%,73%,74%,,20%,8%
